This is part of a sample that, as a whole, favours compounds with a hit. Of some 83,000 tested, about 20% had one in any assay.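 Step 1: grow cells in 96-well plates. Step 2: add test compound at a single concentration. Step 3: incubate 48 h. Step 4: record percent growth.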 The source made the active and inactive calls.
The compounds below were run on OVCAR-8 ovarian (assay: NCI-60 one-dose screen, 48 h (100 = growth as untreated, 0 = no growth, -100 = all killed)). Settings: 10 µM unless noted.
Experimental: Growth inhibition of the OVCAR-8 human tumor cell line is measured as a screen for anti-cancer activity. Cells are grown in 96 well plates and exposed to the test compound for 48 hours. Compounds are tested at a single concentration, which is 10^-5 M for most compounds. The reported endpoint is percent growth (GI% or GIPRCNT), where numbers from 0 - 100% represent growth inhibition, and numbers from -100% - 0 represent cell death. For example, a value of 40 represents 60% growth inhibition. A value of 0 means no net growth occurred over the course of the experiment. A value of -40 indicates 40% of cells at the beginning of the experiment died by the end of the experiment. A value of -100 means all cells are dead at the end of the experiment.
NCI-60 Human Tumor Cell Lines Screen was performed using the standard one-dose NCI protocol, which is described in more detail at https://dtp.cancer.gov/discovery_development/nci-60/default.htm.
Compounds with GIPRCNT values below 10 were considered active. Activity score was based on GIPRCNT using the following formula: […]
Score is 0 for GIPRCNT values of 100 or above, 50 for GIPRCNT values of 0, and 100 for GIPRCNT values of -100.

Row | Compound | growth
1 | NS(=O)(=O)c1cccc(Nc2nc(SCC(=O)c3ccc(Cl)cc3)nc3ccccc23)c1 | 39.9% (inactive)
2 | O=C1Nc2ccc(Cl)cc2/C1=C/c1ccc(OCC(=O)c2ccc(Br)cc2)cc1 | 96% (inactive)
3 | C#Cc1nc(C2=C(C)/C(=N/OCc3ccccc3)CC2)cs1 | 21.2% (inactive)
4 | COc1ccc2[nH]cc(-c3cc(N)n4nc(-c5c[nH]c6ccc(OC)cc56)cc4n3)c2c1 | -62.6% (active)
5 | O=C1Nc2cc(Cl)ccc2/C1=C\c1ccc(OCc2ccc(Br)cc2F)cc1 | -36.7% (active)
6 | O=C(CSc1nccc(=O)[nH]1)Nc1ccc(-c2nc3ccccc3[nH]2)cc1 | 103% (inactive)
7 | O=C1c2c(c3c4cc(Br)ccc4[nH]c3c3ccc4ccccc4c23)C(=O)N1CCO | 85.2% (inactive)
8 | N=C1CC(=O)NN1C(=O)CSc1nc2sc3c(c2c(=O)n1-c1ccc(Cl)cc1)CCCC3 | 100% (inactive)
9 | COc1cc(N=Cc2sc(Nc3nccs3)nc2O)cc(OC)c1OC | 81.2% (inactive)
10 | CO/N=C1\CCc2c(sc(NC(=O)c3cccc(C(F)(F)F)c3)c2C(N)=O)C1 | 20.9% (inactive)
11 | O=C(CCN1C(=O)/C(=C/c2ccccc2F)SC1=S)N1CCOCC1 | 99.6% (inactive)
12 | OC1CCN(CCCOc2c3ccc(Cl)cc3nc3c2oc2ccccc23)CC1 | 3.92% (active)
13 | COc1cc2nc(-c3ccc(Cl)cc3)cc(OCCCNCC3CCCO3)c2cc1OC (stereo not given) | 42.2% (inactive)
14 | Cc1ccc(CNS(=O)(=O)/N=C2\NC(=O)NC2=C(Cl)Cl)cc1 | 91.2% (inactive)
15 | COc1ccc(-c2nc3ccc(-c4nnc(SCC(=O)Nc5ccc(C(=O)/C=C/c6ccccc6)cc5)o4)cc3[nH]2)cc1OC | 104% (inactive)
16 | COc1cc2cc(Oc3ccc(NC(=O)c4cccc(C(F)(F)F)c4)cc3)c(C)nc2cc1OCCN1CCCCC1 | 62.6% (inactive)
17 | CS(=O)(=O)c1ccc(-c2nc3ccccn3c2C=Nc2ccc(Cl)cc2)cc1 | 86.3% (inactive)
18 | c1ccc(CNc2ncnc3ccc(-c4cnc5[nH]ncc5c4)cc23)cc1 | 71.2% (inactive)
19 | OC1CCc2c(-c3ccc4ncnc(N5CCc6cc(F)c(Cl)cc65)c4c3)cncc21 (stereo not given) | 52.9% (inactive)
20 | Cc1c(NC(=O)CSc2nc3sc4c(c3c(=O)n2-c2ccc(Cl)cc2)CCCC4)c(=O)n(-c2ccccc2)n1C | 97.1% (inactive)

Row | Compound | growth
21 | C=CCSc1ccc2c(c1)C(N1CCNCC1)=Nc1ccccc1O2 | 92.5% [8.25 µM] (inactive)
22 | CCN(CC)c1ccc(C=O)c(OCc2cn(CC(=O)Nc3ccc(Cl)cc3)nn2)c1 | 75.3% (inactive)
23 | COc1cc(/C=C/C(=O)c2cc(OC)c(OC)c(OC)c2)ccc1OCc1ccc(F)cc1 | 15.4% (inactive)
24 | Fc1ccc(-c2cc3nc(C(Cl)Cl)nc(-c4ccc(Cl)cc4)n3n2)cc1 | 19% (inactive)
25 | Fc1ccc(-c2nc(C(Cl)Cl)nc3cc(-c4ccccc4)nn23)cc1 | -0.748% (active)
26 | CSCCC(C(=O)O)N1C(=O)/C(=C/c2ccc(O)c(O)c2)SC1=S (stereo not given) | 108% (inactive)
27 | O=C(CCCN1C(=O)/C(=C/c2ccccc2F)SC1=S)N1CCOCC1 | 99% (inactive)
28 | [Cl][Ru].c1ccc(-c2cc(-c3ccccn3)nc(-c3ccccn3)c2)cc1.c1ccc(-c2ccnc3c2ccc2c(-c4ccccc4)ccnc23)cc1 | -65.5% (active)
29 | NS(=O)(=O)c1ccc(Nc2nc(Nc3ccccc3)nc(-n3nc(-c4ccccc4)cc3-c3ccccc3)n2)cc1 | 40% (inactive)
30 | COc1ccc(C(=O)/C=C/c2ccc(OCc3ccc(C)cc3)c(OC)c2)cc1OC | 49.1% (inactive)
31 | N#Cc1c(-c2ccc(Cl)cc2)nc(SCc2ccccc2)nc1N1CCNCC1 | 65.6% (inactive)
32 | C#Cc1nc(C2=C(C)C(OC(C)=O)/C(=N/OC(C)=O)C2)cs1 (stereo not given) | 0.146% (active)
33 | Clc1ccc2oc3c(NCCCN4CCOCC4)c4ccccc4nc3c2c1 | 23.3% (inactive)
34 | NC(=O)c1c(NC(=O)c2ccc(C3CCCCC3)cc2)sc2c1CCC(=O)C2 | 14.8% (inactive)
35 | Cc1ccc2ccc3ccc(C)nc3c2n1.Cc1ccc2ccc3ccc(C)nc3c2n1.Oc1c(Cl)cc(Cl)c2ccc(CN3CCCCC3)nc12.[Ru] | -75.4% (active)
36 | COc1ccc(NC2=C(Cl)C(=O)C(C)=C(C)C2=O)cc1OC | 97.5% (inactive)
37 | CC(=O)Nc1cc(F)cc(-c2ccc3[nH]cc(-c4ccccc4)c3n2)c1 | 34% (inactive)
38 | Nc1c(C(=O)Nc2ccc(C(F)(F)F)cc2)sc2nc(-c3cnccn3)cc(-c3cccs3)c12 | 66.7% (inactive)
39 | CCN1C(=S)N(CC)C2C1NN=C1SC(c3ccccc3)=CC(=O)N12 (stereo not given) | 99.4% (inactive)
40 | Cc1nc(-c2cc3ccccc3oc2=O)ccc1C(=O)/C=C/c1ccc(N2CCOCC2)cc1 | 81% (inactive)

Source: PubChem BioAssay (NCI)
